This is one part of a sample in which hits are shown more often than they occur.
STK33 inh: STK33 kinase inhibitors, primary screen, biochemical, luminescence, ADP-Glo, MBP substrate; Serine/threonine-protein kinase 33 (Homo sapiens), Q9BYT3; inhibition, % at 12.5 µM; actives 0.44% (n = 27,000); AID 2322, 2010; in the data active = inhibition above about 20%; inconclusive = no clear call, values can overlap the other calls
Target sequence (Q9BYT3 whole entry, looked up): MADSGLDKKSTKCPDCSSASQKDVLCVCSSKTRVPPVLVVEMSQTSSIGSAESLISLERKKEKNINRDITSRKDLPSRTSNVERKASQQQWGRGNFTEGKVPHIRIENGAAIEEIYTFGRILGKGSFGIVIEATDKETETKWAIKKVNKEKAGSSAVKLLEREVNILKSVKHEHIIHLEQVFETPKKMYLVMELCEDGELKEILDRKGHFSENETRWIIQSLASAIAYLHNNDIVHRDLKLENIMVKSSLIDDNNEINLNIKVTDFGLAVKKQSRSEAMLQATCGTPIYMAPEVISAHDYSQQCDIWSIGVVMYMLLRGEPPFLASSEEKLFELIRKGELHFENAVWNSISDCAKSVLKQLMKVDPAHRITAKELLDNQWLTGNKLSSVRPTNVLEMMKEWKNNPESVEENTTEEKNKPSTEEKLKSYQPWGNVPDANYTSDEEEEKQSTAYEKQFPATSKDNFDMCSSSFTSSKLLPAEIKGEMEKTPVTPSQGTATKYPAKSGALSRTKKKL
PD-1 reversal: activators reversing PD-1 mediated T-cell inhibition, primary screen, luminescence, primary human CD4 T cells, PD-L1 beads | CellTiter-Glo 96 h | 29,000 tested, under 10 active | AID 2316, 2010 | activation, % (test concentration not listed); call rule not given here
NOMO-1 viab: NOMO-1 AML cell viability reduction, primary screen, STK33 inhibitor project, CellTiter-Glo luminescence | NOMO-1 AML viability, 72 h | inhibition, % (concentration not given with the values) | actives 7.5% (n = 37,000) | AID 2330, 2010; in the data active = inhibition above about 80%; inconclusive = no clear call, values can overlap the other calls
Numbers stand for hits; - = inactive; ? = inconclusive; . = no result shown.

SMILES | STK33 inh | PD-1 reversal | NOMO-1 viab
Cc1nc(-c2ccccc2)sc1C(=O)C1C(=O)C(=O)N(CCN(C)C)C1c1ccc(Cl)cc1 (stereo unspecified) | - | - | -
COc1cc(C)c2c(c1)CCC1C2CCC2(C)C(O)CCC12 (stereo unspecified) | . | - | 91
O=C(CSc1nc2ccccc2c(=O)n1-c1ccc(Br)cc1)Nc1cccc(F)c1 | - | - | -
COc1ccc(NC(=O)Nc2ccc3c(c2)C(=O)N([C@H](C)CO)C[C@@H](C)[C@@H](CN(C)Cc2ccc(Cl)c(Cl)c2)O3)cc1 | . | - | 98.3
C[C@@H]1CN([C@H](C)CO)C(=O)Cc2cc(NC(=O)Nc3cccc4ccccc34)ccc2O[C@H]1CN(C)Cc1ccc(C(F)(F)F)cc1 | - | . | 105
C[C@H](CO)N1C[C@H](C)[C@H](CN(C)Cc2ccc(-c3ccccc3)cc2)Oc2c(NC(=O)Nc3ccccc3)cccc2C1=O | . | - | -
COc1ccccc1OC(=O)NC(C)C | . | - | -
C=CC1CN(C(C)=O)CCC1CCC(=O)c1ccnc2ccccc12 (stereo unspecified) | - | - | -
Cc1ccc(NC(=O)C(=O)NCCc2c[nH]c3ccccc23)cc1Cl | - | - | -
C[C@@H]1CN([C@@H](C)CO)C(=O)c2cc(NC(=O)Nc3ccc4c(c3)OCO4)ccc2O[C@H]1CN(C)Cc1ccc(-c2ccccc2)cc1 | . | - | 116
Cc1ccc(-n2c(SCC(=O)Nc3ccc(Br)cc3)nnc2-c2ccco2)cc1 | - | - | -
Cc1ccc(NC(=O)CSc2nc3sc4c(c3c(=O)n2-c2ccccc2)CCCC4)c(C)c1 | - | - | -
O=C(Cn1c2ccccc2n2nc(-c3ccco3)nc12)c1ccccc1 | - | - | -
O=C(COc1ccccc1[N+](=O)[O-])Nc1ccc(N2CCN(C(=O)c3ccco3)CC2)cc1 | - | - | -
CC(C)NC(=O)Nc1ccc2c(c1)C(=O)N([C@H](C)CO)C[C@H](C)[C@H](CN(C)Cc1ccc(C(F)(F)F)cc1)OCCCC[C@@H](C)O2 | - | - | -
C[C@@H]1CCCCO[C@@H](CN(C)Cc2ccc(Cl)c(Cl)c2)[C@@H](C)CN([C@H](C)CO)C(=O)c2cc(NC(=O)Nc3ccc(C(F)(F)F)cc3)ccc2O1 | - | - | 105
CCc1cc2c(=O)n(CC(=O)Nc3cc(OC)ccc3OC)cnc2s1 | - | - | -
COc1ccccc1CC(=O)Nc1ccc(-c2noc(-c3ccc(OC)c(OC)c3)n2)cc1 | - | - | -
COC(=O)COc1cccc(NC(=O)c2ccccc2Cl)c1 | - | . | 118.6
CCOC(=O)c1c(NC(=O)c2nc3nc(C)cc(C(F)F)n3n2)sc(C)c1C | - | . | -
O=S(=O)(NCC1CCN(Cc2ccc(OCCO)cc2)CC1)c1ccccc1 | - | . | .
C/C1=C/CCC2=CC(OC2=O)C(C)(C)/C=C/C1=O (stereo unspecified) | - | - | 119
COc1ccc(C2CC(c3ccc(Br)cc3)=NN2C(=O)CCN2CCOCC2)cc1 (stereo unspecified) | . | - | -
COc1ccc(NC(=O)Nc2ccc3c(c2)C(=O)N([C@@H](C)CO)C[C@@H](C)[C@@H](CN(C)Cc2ccc(Cl)c(Cl)c2)O3)cc1 | - | - | -
O=C(CSc1nc(O)cc(=O)n1-c1ccccc1)Nc1cccc2ccccc12 | - | . | .
SMILES | STK33 inh | PD-1 reversal | NOMO-1 viab
CS/C(NCC1CC1)=C(/C#N)C(=O)c1ccc(Cl)cc1 | . | - | 111
COc1ccccc1NC(=O)c1ccc(CSc2nnnn2-c2ccccc2)cc1 | - | . | -
C[C@H](CO)N1C[C@H](C)[C@H](CN(C)Cc2ccc(C(F)(F)F)cc2)Oc2ccc(NC(=O)Nc3ccc(F)cc3)cc2CC1=O | - | - | 113
CCOc1ccc(C2(CC(=O)Nc3ccccc3)C(=O)c3ccccc3C2=O)cc1OC | . | - | -
C[C@H]1CN([C@@H](C)CO)C(=O)Cc2cc(NS(=O)(=O)c3ccc(F)cc3)ccc2O[C@H]1CN(C)Cc1ccc(-c2ccccc2)cc1 | - | - | 107.6
CC(C)CNP(=O)(OC1CC(C)CCC1C(C)C)c1ccccc1 (stereo unspecified) | . | - | -
C[C@@H]1CN([C@H](C)CO)C(=O)c2cc(NC(=O)Nc3ccc4c(c3)OCO4)ccc2O[C@H]1CN(C)Cc1ccc(C(=O)O)cc1 | . | - | -
COc1ccc(OC)c(C2C(C(=O)Nc3ccccc3OC)=C(C)Nc3ncnn32)c1 (stereo unspecified) | - | . | -
Cc1noc(C)c1NC(=O)Nc1ccc2c(c1)C(=O)N([C@H](C)CO)C[C@H](C)[C@@H](CN(C)S(=O)(=O)c1c(C)noc1C)OCCCC[C@@H](C)O2 | - | - | -
CCOC(=O)C1CCCCN1Cc1ccc(OC)c(O)c1 (stereo unspecified) | - | . | -
Cc1cnn(CCCNC(=O)NC23CC4CC(CC(C4)C2)C3)c1 | - | - | -
CC(C)(C)c1cc(C(F)(F)F)c(C#N)c(SCC(=O)Nc2cccc(F)c2)n1 | - | - | -
Cc1ccc(S(=O)(=O)N(C)C[C@H]2Oc3c(NC(=O)CCCCCC(=O)Nc4ccccc4N)cccc3C(=O)N([C@H](C)CO)C[C@H]2C)cc1 | . | - | -
CS(=O)(=O)c1sc(NC(=O)Nc2ccc(Cl)cc2)c2c1C=CCC2 | . | - | 122
COc1cc(NC(=O)Cn2nc(C(F)(F)F)c(Cl)c2C)cc([N+](=O)[O-])c1 | - | - | 114.0
Cc1nc2c(cnn2-c2ccccc2)c(=O)n1NC(=O)Nc1ccc(Cl)c(Cl)c1 | . | - | -
O=C(Cn1cc(C(=O)c2ccccc2F)c2ccccc21)Nc1ccccc1 | - | - | 89
CC(C)OC(=O)CCN1C(=O)/C(=C/c2ccccc2)SC1=S | . | - | -
CS(=O)(=O)N(CC(=O)Nc1ccc(I)cc1)C1CCCCC1 | - | - | -
NC(=O)c1ccc(N2CCN(C(c3ccccc3)c3ccccc3)CC2)nc1 | . | - | 109.2
C[C@@H]1CN([C@@H](C)CO)C(=O)c2cccc(NC(=O)CCCCCC(=O)Nc3ccccc3N)c2O[C@H]1CN(C)Cc1ccc2c(c1)OCO2 | . | - | 117
CCC(C)CCCCCCCCC1CC(=O)NC(CCC(N)=O)C(=O)NC(CC(C)C)C(=O)NC(CC(C)C)C(=O)NC(C(C)C)C(=O)NC(CC(=O)O)C(=O)NC(CC(C)C)C(=O)NC(C(C)C)C(=O)O1 (stereo unspecified) | - | - | 111

Compound activity deposited in PubChem by Broad Institute.
